PubChem BioAssay (NCI)
About 83,000 compounds went through this panel and 20% of them were active in at least one assay; those are over-represented in the sample as a whole.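 Cell lines were cultured in 96-well plates, exposed to a single compound concentration, and assessed for percent growth 48 hours later.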 The source made the active and inactive calls. The calls were made as follows: active = growth percent below 10; inactive = the rest.

Assays:
Assay in all cases: NCI-60 one-dose screen, 48 h (100 = growth as untreated, 0 = no growth, -100 = all killed)
Details in all cases: 10 µM unless noted
[1] = test system: SR leukemia
[2] = test system: RPMI-8226 leukemia
[3] = test system: OVCAR-8 ovarian
[4] = test system: OVCAR-5 ovarian
[5] = test system: OVCAR-4 ovarian
[6] = test system: SK-OV-3 ovarian
[7] = test system: IGROV1 ovarian
[8] = test system: OVCAR-3 ovarian
[9] = test system: HS 578T breast
[10] = test system: NCI/ADR-RES ovarian
[11] = test system: T-47D breast
[12] = test system: BT-549 breast
[13] = test system: MDA-MB-435 melanoma
[14] = test system: SW-620 colon
[15] = test system: MCF7 breast
[16] = test system: HCC-2998 colon
[17] = test system: KM12 colon
[18] = test system: HCT-116 colon

Measured: growth

Nc1nc(Nc2ccccc2SSc2ccccc2Nc2nc(N)nc(-c3cccs3)n2)nc(-c2ccsc2)n1
active: [10] 4.43%
inactive: [1] 31.3% | [2] 71.9% | [3] 76.9% | [4] 118% | [5] 70.4% | [6] 110% | [7] 58.9% | [8] 90.4% | [9] 93.3% | [11] 56.2% | [12] 86% | [13] 98.1% | [14] 80.4% | [15] 68.1% | [16] 111% | [17] 67.6%

Cn1ccnc1C(=O)/C=C/c1ccc(CC(=O)Nc2ccc(Cl)cc2)cc1
inactive: [4] 22.9% | [5] 36.9% | [6] 58.7% | [7] 13% | [10] 10.8% | [12] 17.6% | [13] 17.6% | [15] 25.5% | [16] 30.3%
active: [1] 6.73% | [2] -7.76% | [3] -27.7% | [8] 4.49% | [9] 8.18% | [11] 2.07% | [14] 7.1% | [17] 9.56%

COc1ccc(CC(C)=C(c2ccc(OCCN3CCCCCC3)cc2)c2ccc(OCCN3CCCCCC3)cc2)cc1
active: [1] -32.2% | [2] -57.9% | [3] -78.1% | [4] -95.9% | [5] -83.9% | [6] -90.1% | [7] -77.8% | [8] -89.2% | [9] -61% | [10] -90.3% | [11] -73.3% | [12] -75.9% | [13] -98.2% | [14] -90.5% | [15] -90.2% | [18] -55.1% | [17] -97.4%

CC(Sc1nc2sc3c(c2c(=O)n1-c1ccc(Cl)cc1)CCCC3)C(=O)Nc1nc(-c2ccc(Br)cc2)cs1 (configuration not stated)
inactive: [1] 97.6% | [2] 102% | [3] 103% | [4] 93.9% | [5] 109% | [6] 96.6% | [7] 96% | [8] 114% | [9] 112% | [10] 95.6% | [11] 98.2% | [12] 90.3% | [13] 102% | [14] 104% | [15] 91.8% | [16] 101% | [17] 104%

Cc1nn(-c2ccccc2)c(Cl)c1/C=C/C(=O)c1ccc(F)cc1
active: [1] 4.28% | [2] -15.6%
inactive: [3] 86.4% | [4] 97.4% | [5] 93.1% | [6] 110% | [7] 104% | [8] 102% | [9] 114% | [10] 93.2% | [11] 82.5% | [12] 92.9% | [13] 87% | [14] 64.7% | [15] 41.5% | [18] 51.1% | [16] 107% | [17] 84.9%

C=C1C(=O)O[C@H]2[C@H]1CC/C(CNC(=O)c1cccc3ccccc13)=C\CC[C@@]1(C)O[C@@H]21
active: [2] 2.93% | [18] -21.6%
inactive: [1] 16.5% | [3] 43.5% | [4] 68.8% | [5] 63.2% | [6] 110% | [7] 31.3% | [8] 24.8% | [9] 69.9% | [10] 80.9% | [11] 46% | [12] 46.9% | [13] 40.2% | [14] 16.5% | [15] 24.4% | [17] 83.2%

COc1cc(/C=N/NC(=O)c2cnn3c2NC(c2ccccc2)C3)ccc1OCc1ccccc1 (configuration not stated)
inactive: [2] 43.7% | [4] 33.2% | [6] 18.9% | [7] 12.2% | [10] 35% | [16] 32.8%
active: [1] 0.0936% | [3] 2.7% | [5] -21.9% | [8] -63.4% | [9] -1.22% | [11] 8.39% | [12] -6.73% | [13] -28.3% | [14] -1% | [15] 0.769% | [17] 2.22%

Cc1ccc(CNc2c3ccccc3nc3cc(NC(=O)CCN4CCCC4)ccc23)cc1
active: [1] -49.4% | [2] -44.6% | [3] 7.44% | [5] -38.4% | [7] 5.63% | [8] -73.3% | [13] 8.86% | [14] -57.4% | [15] -22.4% | [18] -77.9% | [17] -6.45%
inactive: [4] 20.7% | [6] 42.5% | [9] 14.6% | [10] 63.1% | [11] 16.9% | [12] 35.3%

COc1cc(C2=NN(C(C)=O)C(c3cc(OC)c(OC)c(OC)c3)C2)ccc1O (configuration not stated)
inactive: [1] 15.6% | [3] 24.7% | [4] 34% | [5] 35.3% | [6] 30.3% | [11] 45.6% | [12] 23.1% | [14] 12.4%
active: [2] -27.5% | [7] 2.82% | [8] -51.9% | [9] -1.42% | [10] -55.4% | [13] -76% | [15] 8.15% | [18] 6.96% | [17] 2.51%

COc1cc(NC(C)CCCNC(=O)CCC(=O)NCCCNCCCCCCCCNCCCNC(=O)CCC(=O)NCCCC(C)Nc2cc(OC)cc3cccnc23)c2ncccc2c1 (configuration not stated)
inactive: [1] 107% | [2] 53.5% | [3] 70.6% | [4] 66.8% | [5] 18.1% | [6] 97.9% | [7] 59.1% | [8] 39.8% | [9] 75% | [10] 91.7% | [12] 95.2% | [13] 70.7% | [14] 78% | [15] 34.6% | [18] 52.5% | [16] 69.5% | [17] 82.1%
active: [11] 7.63%

Nc1ccccc1NC(=O)c1ccc(-n2nc(-c3ccccc3)c3ccccc32)cc1
inactive: [1] 48.6% | [3] 62.6% | [4] 87.1% | [5] 77% | [6] 107% | [7] 68.5% | [8] 72.6% | [9] 83.5% | [10] 54% | [11] 76.9% | [13] 92.2% | [14] 84.8% | [15] 57.1% | [18] 58.1% | [17] 91.4%
active: [2] -8.09% | [12] -92.3%

CCc1c2c(nc3ccc(OCc4ccc(B(O)O)cc4)cc13)-c1cc3c(c(=O)n1C2)COC(=O)[C@]3(O)CC
active: [1] -2.77% | [2] 6.35% | [3] 6.94% | [6] -4.91% | [8] 6.75% | [10] -0.104% | [11] -1.27% | [12] -3.67% | [13] 6.63% | [15] 1.65% | [18] 4.57% | [17] 1.86%
inactive: [4] 11.5% | [5] 24.2% | [7] 17.6% | [9] 36.7% | [14] 13.8% | [16] 19.2%

O=C(Nc1ccccc1)Nc1ccc2cc3ccc(NC(=O)Nc4ccccc4)cc3nc2c1
inactive: [2] 104% | [4] 92.4% | [6] 112% | [7] 51% | [10] 102% | [12] 86.2% | [13] 21.9% | [15] 27.2% | [17] 38.9%
active: [1] -18.6% | [3] -23.7% | [5] -31.9% | [8] -11.6% | [9] -26.7% | [11] -3.77% | [14] -62.7% | [16] -28.9%

C[C@H]1[C@H](C)CC[C@]2(C(=O)NCC#CCN3CCN(C)CC3)CC[C@]3(C)C(=CC[C@@H]4[C@@]5(C)Cc6c([nH]c7ccccc67)C(C)(C)[C@@H]5CC[C@]43C)[C@H]12
inactive: [2] 67% | [3] 90.2% | [4] 94.4% | [5] 83.2% | [6] 86.9% | [7] 93.6% | [8] 82.6% | [9] 82.8% | [10] 82.8% | [11] 76.7% | [12] 99.6% | [13] 52.2% | [14] 57.5% | [15] 41.3% | [18] 25.8% | [17] 75.2%
active: [1] 4.29%

c1ccc2c(-c3c[nH]c4ccccc34)c3c(cc2c1)[nH]c1ccccc13
active: [13] -3.69%
inactive: [1] 29.4% | [2] 54.5% | [3] 90.7% | [4] 96% | [5] 57.8% | [6] 84.5% | [7] 69% | [8] 59.3% | [9] 84.1% | [10] 56.6% | [11] 33.8% | [12] 67.4% | [14] 42.6% | [15] 30.9% | [16] 82.8% | [17] 35.7%

N#C/C(=C\c1ccc(C(F)(F)F)cc1)c1cc2ccccc2[nH]1
inactive: [1] 95.7% | [2] 72% | [3] 101% | [4] 108% | [5] 92% | [6] 93% | [7] 94.5% | [8] 104% | [9] 104% | [10] 104% | [11] 89.8% | [12] 94.1% | [13] 97.1% | [14] 100% | [15] 77.4% | [16] 116% | [17] 97.7%

COc1cc(/C=C2\COc3ccc(-c4ccccc4)cc3C2=O)cc(OC)c1
active: [2] 3.36%
inactive: [1] 58.5% | [3] 56.2% | [4] 106% | [5] 63.8% | [6] 108% | [7] 90.8% | [8] 69% | [9] 92.9% | [10] 61% | [11] 70.3% | [12] 74.7% | [13] 66% | [14] 62.8% | [15] 57.3% | [18] 62.1% | [17] 68.5%
